Shown are actives, neighbours in structure and some others; about 21% of the full set was active somewhere.
IL1B secr inh – inhibitors of inflammasome signaling (IL-1 beta secretion). THP-1 LPS/ATP IL-1B secretion, AlphaLISA, 16 h; hits give low values. 360,000 tested, 4.7% active. activity change, % at 57.5 µM; in the data active = activity change below about -50%; inconclusive = mostly about -30% to -49%
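Secreted IL-1B measured by AlphaLISA bead assay after 16 h compound exposure of THP-1 cells; compounds (final up to 57.5 uM) added 1 h before LPS (250 ng/mL) and ATP (1.25 mM) stimulation; lower signal means less secretion.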
ELG1 repair inh – blocks ELG1-dependent DNA repair in HEK293T cells; 330,000 tested, 2.3% active; HEK293T ELG1-luciferase reporter, luminescence, 16 h; DNA damage induced by 5-fluorouridine; AID 504467; Potency, µM (series often up to 46.1 µM), inactives show at the top dose activity change, negative = inhibition, most hits filed as inhibitors; note: potency is the fitted concentration of half-maximal effect; nearly all actives have a fitted effect of over 55% in size
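Overnight (16 hr) co-exposure of 2,000 cells/well to 5-fluorouridine and compound at 37 °C preceded detection. Luciferase was quantified via ONE-Glo luminescence; loss of signal denotes inhibition.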
TDP1 cell CPT – growth inhibition of DT40 Tdp1-/-;hTDP1 cells with camptothecin (screen for TDP1 inhibitors) | chicken DT40 Tdp1-/-;hTDP1 cells + 20 nM CPT, ATP luminescence, 48 h | Potency, µM (titrated, usually from 46.2 µM), without a hit: at the highest dose activity change, negative = growth inhibition, actives largely listed as inhibitors | AID 686979 | 420,000 tested, 12% active; note: potency is the fitted concentration of half-maximal effect; nearly all actives have a fitted effect of over 55% in size
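Cell growth measured by CellTiter-Glo luminescence after a minimum 48 h, 37 C compound exposure with 20 nM CPT in Tdp1-knockout DT40 cells stably expressing hTDP1, seeded 400/well; qHTS titration format.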
VP16 counter – counter-screen for ROR gamma inhibitors: Gal4-VP16 reporter | Drosophila S2 Gal4-VP16 UAS-luciferase, luminescence, 20 h | Potency, µM (titrated, usually from 53.6 µM), without a hit: at the top dose activity, negative = inhibition, hits mostly inhibitors | 310,000 tested, 3.5% active | AID 2546;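 note: Gal4-VP16 expression switched on by copper sulfate through the metallothionein promoter; potency is the fitted concentration of half-maximal effect; nearly all actives have a fitted effect of over 50% in size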
RORgamma inh – blocks mouse ROR gamma transcriptional activity. P51450. Drosophila S2 Gal4-RORgamma UAS-luciferase reporter, 20 h. Potency, µM (doses to about 53.6 µM), for the others: at the top dose activity change, negative = inhibition, usual class: inhibitors. 310,000 tested, 5.4% active. AID 2551; note: potency is the fitted concentration of half-maximal effect; nearly all actives have a fitted effect of over 60% in size
Target sequence (P51450 whole entry, looked up, the tested form may be a part): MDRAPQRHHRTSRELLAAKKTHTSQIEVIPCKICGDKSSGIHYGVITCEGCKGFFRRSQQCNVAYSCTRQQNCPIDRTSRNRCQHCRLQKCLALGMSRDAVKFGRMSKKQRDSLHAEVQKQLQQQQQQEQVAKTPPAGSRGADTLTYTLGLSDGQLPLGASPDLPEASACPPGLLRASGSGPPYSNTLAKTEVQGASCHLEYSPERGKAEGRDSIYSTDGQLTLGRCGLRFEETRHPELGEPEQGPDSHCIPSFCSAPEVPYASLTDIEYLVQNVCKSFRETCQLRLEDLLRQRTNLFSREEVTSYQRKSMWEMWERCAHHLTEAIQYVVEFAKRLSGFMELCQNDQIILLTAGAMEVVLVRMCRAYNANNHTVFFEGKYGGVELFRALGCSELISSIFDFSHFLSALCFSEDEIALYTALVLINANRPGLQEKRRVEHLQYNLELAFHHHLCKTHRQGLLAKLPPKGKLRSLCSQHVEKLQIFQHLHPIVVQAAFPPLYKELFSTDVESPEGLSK
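Drosophila Schneider cells stably carrying a metallothionein-driven Gal4 DBD–ROR gamma fusion and a UAS-Photinus luciferase reporter were exposed to compound for 1 hr, then induced with copper sulfate (700 uM final) for 20 hr at ambient temperature before luminescence reading.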
TDP1 cell noCPT – qHTS for Inhibitors of human tyrosyl-DNA phosphodiesterase 1 (TDP1): qHTS in cells in absence of CPT | DT40 Tdp1-/- hTDP1 cells, no CPT, ATP luminescence, 48 h | Potency, µM (highest dose often 46.2 µM), for inactives: top-dose activity change, negative = growth inhibition, most hits filed as inhibitors | 420,000 tested, 15% active; note: potency is the fitted concentration of half-maximal effect; nearly all actives have a fitted effect of over 55% in size
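Cells were dispensed at 400 per well, compounds added by pin tool, plates incubated ≥48 hr at 37 °C, then CellTiter-Glo added for 30 min at room temperature before luminescence reading. Line: DT40 Tdp1-/- complemented with hTDP1; camptothecin omitted.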
An asterisk follows results filed as active; ? = inconclusive; . = no result given; ! = not active in a repeat; [ ] = another dose, or the depositor's remark. Unless noted, calls come from the whole dose curve; as a rule, active = well fitted curve in the direction sought with a large enough effect; inconclusive = small, poorly fitted or top-dose-only effect, or another doubt; inactive = no such curve, though single readings can be large; an effect the other way counts as inactive or inconclusive. % is set by controls: 0 for no effect and ±100 for the full control effect.

SMILES	IL1B secr inh	ELG1 repair inh	TDP1 cell CPT	VP16 counter	RORgamma inh	TDP1 cell noCPT
Cn1cccc1C(=O)NC(=O)COC(=O)CCNS(=O)(=O)c1ccc(Cl)cc1	13	17%	-17%	.	.	10%
CCC(C)Sc1nc2c(c(=O)[nH]1)C(c1cccs1)C1=C(CCCC1=O)N2 (stereo not drawn)	-10	-25%	?	1%	2%	21µM*
CCOC(=O)c1cnc(-n2nc(C)cc2C)nc1N1CC(C)OC(C)C1 (stereo not drawn)	-10	.	?	.	.	21µM*
Cc1ccc(S(=O)(=O)c2cn(CC(=O)Nc3ccc(F)cc3)c3cc4c(cc3c2=O)OCO4)cc1	.	.	-2%	.	.	-17%
CC(C)(C)N(Cc1ccccc1)C(=O)COC(=O)c1ccc(S(=O)(=O)N2CCOCC2)cc1	14	-10%	?	.	.	-6%
COc1ccc(NC(=O)CSc2nc(C(C)C)nc3c2c(=O)n(C)c(=O)n3C)c(OC)c1	20	-5%	-16%	5%	0%	-11%
CCN(CC)c1ccc(CN(C(=O)c2cc(=O)c3ccccc3o2)C2CCS(=O)(=O)C2)cc1 (stereo not drawn)	.	.	16µM*	.	.	?
O=C1c2c(Cl)c(Cl)c(Cl)c(Cl)c2C(=O)N1c1nccs1	28	.	?	.	.	?
CCC(NC(=O)c1ccccc1NC(=O)c1ccccc1)C(=O)OC (stereo not drawn)	-6	23%	?	6.3µM*	?	?
Cc1cccc(/C=C2/C(=O)/C(=C/c3ccccc3C)C3CCC2N3C)c1 (stereo not drawn)	-7	0%	21µM*	0%	0%	18µM*
CC(=O)Nc1cccc(C(=O)/C=C/c2ccc(C)cc2)c1	-102*	-14%	9.2µM*	?	13µM*	10µM*
O=C(CCl)Nc1cccc(Oc2ccccc2)c1	-106*	-19%	3.3µM*	?	10µM*	2.9µM*
Cc1cccc(CNC(=O)c2cnn(-c3ncc(C)c(-c4cccs4)n3)c2C2CC2)n1	.	.	-5%[9.04 µM]	.	.	-24%
CCN1C[C@@H]2[C@@H]3C(=O)N(C)C(=O)[C@@H]3[C@](CC)(C1=O)N2C(=O)c1ccc(Cl)cc1	5	.	-12%	.	.	-8%
O=C(c1cccs1)c1cn(CCOc2ccc(F)cc2)c2ccccc12	.	.	16µM*	.	.	21µM*
COc1ccc(S(=O)(=O)Nc2cccc3c2O[C@H](CN(C)C(=O)Nc2c(C)noc2C)[C@@H](C)CN([C@H](C)CO)C3=O)cc1	11	8%	3%	.	.	-3%
Cc1cccc(NC(=O)CSc2nc3c([nH]c4ccccc43)c(=O)n2C)c1	18	-8%	8.2µM*	?	13µM*	12µM*
CCOC(=O)c1cc(-c2ccccc2)sc1NC(=O)COC	24	-11%	-18%	-9%	-12%	-1%
Cn1c(C=O)c(-c2ccc3c(c2)OCCO3)c2ccccc21	-8	3%	?	.	.	18µM*
Nc1nc(NCC2CCCO2)nc(NCC2CCCO2)c1[N+](=O)[O-] (stereo not drawn)	27	-4%	-10%	-6%	1%	0%
CCOC(=O)c1cc(CC)sc1NC(=O)c1cccc(N2C(=O)CCC2=O)c1	-6	18µM*	-1%	-13%	?	?
COc1ccc(CCNC(=O)CS(=O)(=O)c2cn(CC(=O)N3CCCC3)c3ccccc23)cc1OC	10	-8%	0%	-1%	8%	-3%
O=C(/C=C\Nc1ccc2c(c1)OCO2)c1ccccn1	-23	?	-33%	2.2µM*	1.1µM*	?
COc1ccc(S(=O)(=O)N(C)C[C@H]2Oc3ccc(NS(=O)(=O)c4cccs4)cc3C(=O)N([C@H](C)CO)C[C@@H]2C)cc1	-21	.	-23%	.	.	?
CCOc1cc(NC(=S)NCC(C)C)c(OCC)cc1NC(=O)c1cccs1	-1	0%	?	8.9µM*	4µM*	?
SMILES	IL1B secr inh	ELG1 repair inh	TDP1 cell CPT	VP16 counter	RORgamma inh	TDP1 cell noCPT
O=C(N/N=C/c1c(O)ccc2ccccc12)c1ccc(Br)o1	91	?	5.2µM*	2.8µM*	3.2µM*	4.6µM*
O=C(NCCn1ccc2ccccc21)c1ccc(S(=O)(=O)N2CCCCC2)cc1	20	?	?	-4%	?	23µM*
CCc1ccccc1NC(=O)c1ccc2c(SCC(=O)O)c3c(nc2c1)CCC3	.	.	22%	.	.	-17%
Cc1ccc(C2=[N+]([O-])C3(CCCCC/C3=N\NC(N)=S)N(O)C2(C)C)o1 (stereo not drawn)	.	5%	.	2.2µM*	1.6µM*	.
Cc1cccc(CSCCNC(=O)CN(c2ccccc2)S(=O)(=O)N(C)C)c1	.	.	?	.	.	21µM*
CCc1ccc(NC(=S)N2CCN(S(=O)(=O)c3ccccc3)CC2)cc1	-17	0%	-27%	?	18µM*	17%
CCCc1nnc(NC(=O)CCS(=O)(=O)Cc2ccccc2)s1	0	3%	?	1%	22%	?
COc1cc(-c2ccc3c(=O)c4ccccc4n(C)c3c2)cc(OC)c1OC	?	?	16µM*	-23%	?	12µM*
CCOC(=O)Cn1c(=NC(=O)c2nc3ccccc3s2)sc2cc(S(N)(=O)=O)ccc21	12	?	?	?	-15%	?
O=C(NCCCCc1ccccc1)C1CCCC1	-6	12%	-25%	17%	-21%[1.91 µM]	-17%
O=C(c1ccco1)N1CCN(c2ncnc3c2[nH]c2ccc(Br)cc23)CC1	?	23µM*	?	?	-5%	23µM*
CCOC(=O)N1CCC(NC(=O)c2cc3c(-c4cccc(OC)c4)nn(C)c3s2)CC1	0	?	23µM*	?	-25%	?
Cc1ccc(C)c(NC(=O)C(NS(=O)(=O)c2ccc3c(c2)CCC(=O)N3)c2ccccc2)c1 (stereo not drawn)	.	.	?	.	.	-16%
O=C(Cc1ccc(S(=O)(=O)N2CCOCC2)s1)N1CCN(S(=O)(=O)c2cccc(F)c2)CC1	-9	.	?	.	.	-10%
Cc1ccc(S(=O)(=O)Nc2ccccc2NS(=O)(=O)c2ccc(C)cc2)cc1	28	.	-10%	.	.	-12%
Cn1cccc1/C=C1\SC(=Nc2cccc(O)c2)NC1=O	30	?	21µM*	?	3.2µM*	21µM*
CCOc1ccc(CCNC(=O)C2Cc3ccccc3N2C(=O)CC)cc1OCC (stereo not drawn)	.	.	?	.	.	-29%

Bioassay records: PubChem BioAssay, National Center for Advancing Translational Sciences (NCATS)
